Screening results from PubChem BioAssay.
FBW7 act = FBW7 E3 ligase activators, primary screen, biochemical, AlphaScreen, human. AlphaScreen FBW7–phospho-cyclin E peptide binding, activator screen. AID 1259310, 2017. F-box/WD repeat-containing protein 7 (Homo sapiens), Q969H0. normalized activity (activation), % at 26.1 µM. hit rate 0.13% among 650,000; in the data active = normalized activity above about 1.9%;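 note: purified mutant Fbw7 with reduced substrate affinity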
GPR151 activ = activators of human GPR151, primary screen, cell-based, PathHunter beta-arrestin, luminescence; G-protein coupled receptor 151 (Homo sapiens), Q8TDV0; PathHunter beta-arrestin GPR151 cells; activation, % at 11.2 µM; hit rate 1% among 650,000; in the data active = activation above about 4.9%
TEAD-YAP block = TEAD-YAP interaction inhibition, primary screen, TEAD-YAP interaction inhibitor project, luminescence, HEK-TIYL cells; TEAD-Gal4/YAP UAS-luciferase luminescence; inhibition, % at 9.12 µM; hit rate 1.4% among 640,000; in the data active = inhibition above about 32%
MITF primary = MITF inhibitors, primary screen, biochemical, AlphaScreen, human. Microphthalmia-associated transcription factor (Homo sapiens), O75030. AlphaScreen MITF homodimerization, bead proximity signal. inhibition, % at 2.6 µM. hit rate 0.91% among 650,000; in the data active = inhibition above about 50%
Target sequence (O75030 whole entry, looked up): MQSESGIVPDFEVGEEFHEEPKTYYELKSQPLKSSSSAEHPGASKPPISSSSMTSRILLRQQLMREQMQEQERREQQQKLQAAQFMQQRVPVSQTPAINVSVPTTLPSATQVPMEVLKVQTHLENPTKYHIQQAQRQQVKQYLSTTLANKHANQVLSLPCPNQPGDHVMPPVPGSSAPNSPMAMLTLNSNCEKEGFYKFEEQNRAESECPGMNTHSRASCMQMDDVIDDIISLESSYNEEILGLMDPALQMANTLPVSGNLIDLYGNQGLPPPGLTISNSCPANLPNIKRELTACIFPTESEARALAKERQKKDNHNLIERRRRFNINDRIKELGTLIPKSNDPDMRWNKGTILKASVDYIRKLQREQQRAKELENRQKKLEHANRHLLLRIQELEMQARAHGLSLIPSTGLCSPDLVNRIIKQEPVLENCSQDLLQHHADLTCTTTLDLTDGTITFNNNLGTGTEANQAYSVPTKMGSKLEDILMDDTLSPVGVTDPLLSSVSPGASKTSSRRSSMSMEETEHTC
A number is an active result; - = inactive. The list is not random: actives were taken first. Their share in the collection is about 3.5%.

SMILES | FBW7 act | GPR151 activ | TEAD-YAP block | MITF primary
O=C1OC(c2ccccc2Cl)=N/C1=C\c1ccc(OCc2ccccc2)cc1 | - | - | - | -
CCOc1ccc(C2=CC(c3cc(OC)c(OC)c(OC)c3)n3nnnc3N2)cc1 (stereo not drawn) | - | - | 44 | -
Cc1cc(C)cc(OCC(=O)OCc2c(C)noc2C)c1 | - | - | - | -
CCOc1ccc(Nc2nc(-c3c(C)nc4ccccn34)cs2)cc1 | - | - | 70 | -
O=C(Nc1ccc(NC(=O)C2CC2)cn1)c1ccco1 | - | - | 48.2 | -
CC(C)Oc1ccc(C(=O)Nc2nnc(-c3ccccn3)o2)cc1 | - | - | 36 | -
O=[N+]([O-])c1cc(/C=N/Nc2ccccn2)c(O)c([N+](=O)[O-])c1 | - | - | - | -
O=C(Nc1ccc(Oc2ccccc2)cc1)c1ccc(F)c(S(=O)(=O)N2CCN(C3CCCCC3)CC2)c1 | - | - | 42 | -
CCn1c(SCC(=O)Nc2ccccc2)nnc1-c1cccnc1 | - | - | - | -
CC(C)NC1CCCc2c1[nH]c1ccc([N+](=O)[O-])cc21 (stereo not drawn) | - | - | 49.3 | -
FC(F)(F)c1cccc(-c2cnc3ccc(NCCCN4CCOCC4)nn23)c1 | 1.9 | - | - | -
CCCCOC(=O)Nc1nnc(C(C)C)s1 | - | - | - | -
Cc1cc(/C=C2/C(=N)N3C(=NC2=O)SN=C3S(C)(=O)=O)c(C)n1-c1ccccc1F | - | - | - | -
c1cc(Nc2ccc(N3CCOCC3)cc2)nc(NCc2ccc3c(c2)OCO3)n1 | - | - | 38 | -
COc1cccc(/C=N/Nc2ccc([N+](=O)[O-])cn2)c1O | 8.6 | - | 66 | -
COc1cc2c(cc1OC)[C@@H]1C(=O)c3ccc4c(c3O[C@@H]1CO2)C=CC(C)(C)O4 | - | - | 68.9 | -
CC(C)(C)NS(=O)(=O)c1ccc(NS(=O)(=O)c2ccc([N+](=O)[O-])cc2)cc1 | - | - | - | -
CN1C/C(=C/c2cccnc2)C(=O)/C(=C/c2cccnc2)C1 | - | - | 74 | -
COc1cccc(C(=O)Oc2coc(CSc3nnc(NC(C)=O)s3)cc2=O)c1 | - | - | - | -
CN1CCC(Oc2ccnc(C(=O)Nc3ccc4[nH]ncc4c3)c2)CC1 | - | - | - | -
Cc1ccc(C(C)C)c(OCC(=O)Nc2ccc(C(=O)Nc3cccc4ccccc34)cc2)c1 | - | - | 59.6 | -
O=C(CCCc1nc(-c2ccc(Cl)cc2)no1)NC1CCCC1 | - | - | 34 | -
COc1cc(SC)ccc1C(=O)Nc1nc2ccc(S(C)(=O)=O)cc2s1 | - | - | 46.5 | -
COc1cc(NC(=O)c2cccc(-n3cc(NC(=O)c4ccc(Br)o4)cn3)c2)ccc1N1CCOCC1 | - | - | - | -
COc1ccccc1CN1CCC(N2CCN(C)CC2)CC1 | - | - | - | -
SMILES | FBW7 act | GPR151 activ | TEAD-YAP block | MITF primary
CC1CCCCN1C(=O)CSc1nnc(-c2ccc(O)cc2)o1 (stereo not drawn) | - | - | 49 | -
COc1ccc2nc3c(cc2c1)c(N)nn3C(=O)c1ccc(F)cc1 | - | - | 36 | -
COc1ccc(OC)c(NS(=O)(=O)c2ccc(SC)cc2)c1 | - | - | 52 | -
c1ccc(-n2cnc3c(Nc4ccc(N5CCOCC5)cc4)nc(-c4ccc(N5CCOCC5)nc4)nc32)cc1 | - | - | - | -
FC(F)(F)c1cccc(CNc2nc(Nc3ccccc3)nc3c2ncn3-c2ccsc2)c1 | - | - | - | -
NNC(=O)C(Cc1ccc(O)cc1)NC(=O)C(CO)NC(=O)OCc1ccccc1 (stereo not drawn) | 2.1 | - | - | -
C(=C\c1nnc2c3ccccc3ncn12)/c1ccccc1 | - | - | - | -
COc1ccc(S(=O)(=O)N2c3ccc(F)cc3CCC2C)cc1 (stereo not drawn) | - | - | 56 | -
COc1ccc2nc(C)cc(Nc3ccc(O)cc3)c2c1 | - | - | 34 | -
COc1ccc(C(=O)NNC(=O)c2ccccn2)cc1 | - | - | 93.7 | -
COc1cc(Nc2ccnc(Nc3cccc(N(C)C)c3)n2)cc(OC)c1OC | - | - | - | -
COc1cccc(NC(=O)Cn2cc(C(C)=O)c3ccccc32)c1 | - | - | 48 | -
COc1cccc(C2=NC(C(C)C)NC(c3cc(Br)ccc3O)C2)c1 (stereo not drawn) | - | - | 35.2 | -
